Test results reported in PubChem BioAssay (NCATS).
“And” between values parts separate entries of the source, which are not always exact repeats. Identical values can stand only once. Inconclusive results are not listed. For part of these data: Potency and affinity values are given separately. The source made the active and inactive calls.

Assays:
[1] = target: Hexokinase-4 (Homo sapiens) + Glucokinase regulatory protein (Homo sapiens) (UniProt P35557+Q14397); experiment: qHTS assay for inhibitors of recombinant human GCK-GKRP interaction: HTRF assay (AID 743207; active means well fitted curve in the direction sought with a large enough effect; an effect the other way counts as inactive or inconclusive;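 further: 0% = DMSO with GCK present and -100% = DMSO wells lacking GCK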)
Sequence of Hexokinase-4 (Homo sapiens) + Glucokinase regulatory protein (Homo sapiens) (P35557 whole entry, looked up): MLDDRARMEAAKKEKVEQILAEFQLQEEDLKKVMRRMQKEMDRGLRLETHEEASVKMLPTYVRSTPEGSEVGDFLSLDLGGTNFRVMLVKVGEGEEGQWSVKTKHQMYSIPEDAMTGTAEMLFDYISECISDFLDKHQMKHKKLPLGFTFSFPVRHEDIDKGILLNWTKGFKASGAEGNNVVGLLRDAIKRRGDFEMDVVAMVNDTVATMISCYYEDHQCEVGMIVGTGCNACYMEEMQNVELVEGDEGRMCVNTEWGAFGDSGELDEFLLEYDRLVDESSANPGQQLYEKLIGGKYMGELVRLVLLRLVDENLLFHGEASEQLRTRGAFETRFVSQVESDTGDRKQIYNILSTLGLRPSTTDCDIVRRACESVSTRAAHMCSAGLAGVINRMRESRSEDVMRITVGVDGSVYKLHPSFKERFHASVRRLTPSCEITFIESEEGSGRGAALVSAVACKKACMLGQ
Sequence of Hexokinase-4 (Homo sapiens) + Glucokinase regulatory protein (Homo sapiens) (Q14397 whole entry, looked up): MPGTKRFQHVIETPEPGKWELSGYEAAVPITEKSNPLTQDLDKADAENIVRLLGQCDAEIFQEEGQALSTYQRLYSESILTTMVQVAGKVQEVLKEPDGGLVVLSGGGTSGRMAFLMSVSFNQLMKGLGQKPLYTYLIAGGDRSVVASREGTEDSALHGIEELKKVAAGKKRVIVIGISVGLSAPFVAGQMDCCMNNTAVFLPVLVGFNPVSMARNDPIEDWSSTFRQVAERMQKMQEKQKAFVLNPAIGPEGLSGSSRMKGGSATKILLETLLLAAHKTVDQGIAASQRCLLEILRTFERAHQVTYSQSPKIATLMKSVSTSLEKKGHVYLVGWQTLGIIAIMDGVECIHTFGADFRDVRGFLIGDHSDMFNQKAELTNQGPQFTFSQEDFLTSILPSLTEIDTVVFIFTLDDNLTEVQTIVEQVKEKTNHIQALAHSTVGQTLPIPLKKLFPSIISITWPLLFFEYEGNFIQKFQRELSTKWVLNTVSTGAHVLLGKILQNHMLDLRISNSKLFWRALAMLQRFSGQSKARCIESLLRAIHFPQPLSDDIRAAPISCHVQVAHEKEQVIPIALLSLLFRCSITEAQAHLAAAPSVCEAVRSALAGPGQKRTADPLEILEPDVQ
In short: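 GST-GCK and FLAG-GKRP (5 nM each) were combined with 2 uM S6P in pH 7.1 Hepes/MgCl2/KCl/DTT buffer, then compound and anti-FLAG XL665/anti-GST K antibodies were added. After 60 min at room temperature, HTRF 665/615 nm emission was read.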

[2] = qHTS Assay for Identifying Gametocytocidal Compounds (AID 743244; active means well fitted curve in the direction sought with a large enough effect; an effect the other way counts as inactive or inconclusive;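 further: on the % scale 0 is the no-effect control and ±100 the full control effect; actives lower the fluorescent signal which means gametocytes are killed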); conditions: P. falciparum 3D7 stage III-V gametocytes, alamarBlue, 72 h; max response: stronger effect = lower value
In short: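 Stage III–V gametocytes of P. falciparum 3D7 were seeded at 20,000 cells/well onto pre-dispensed compounds. After 72 h, 37 °C, 5% CO2, alamarBlue was added for another 24 h.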

[3] = qHTS assay for cell viability of HEK293 cells (AID 743288; active means well fitted curve in the direction sought with a large enough effect; an effect the other way counts as inactive or inconclusive; further: on the % scale 0 is the no-effect control and ±100 the full control effect; nearly all actives have a fitted effect of over 50% in size); conditions: ATP luminescence (CellTiter-Glo), 18 h, stronger effect = lower value
In short: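 After 18 h compound exposure at 37 C, parental HEK293 cells (2,000/well) are lysed with CellTiter-Glo and luminescence is read following 30 min at room temperature.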

[4] = qHTS profiling for inhibitors of Plasmodium falciparum (3D7) proliferation (AID 743322);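 further: infected erythrocytes exposed to compound for 72 h before lysis; 100% = DMSO vehicle wells and 0% = 0.29 µM artemisinin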; conditions: P. falciparum 3D7 proliferation; at 28.7 µM (top of the series)
In short: (§1)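 Parasite DNA was quantified by SYBR Green I fluorescence (ex 485, em 535 nm) after overnight lysis in saponin/Triton buffer at room temperature. Cultures at 0.3% parasitemia and 2.5% hematocrit were first exposed to compound for 72 h at 37 C; signals were normalised to artemisinin (0.29 uM) and vehicle wells.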

[5] = qHTS profiling for inhibitors of Plasmodium falciparum (DD2) proliferation (AID 743323); conditions: lower = more inhibition; at 28.7 µM (top of the series)
In short: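 Parasite proliferation measured via DNA-dye fluorescence, as uninfected erythrocytes lack DNA. Cultures at 0.3% parasitemia and 2.5% hematocrit incubated 72 h with compound; signal scaled between vehicle and 0.29 uM artemisinin wells.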

[6] = qHTS profiling of the MIPE4 collection as inhibitors of Plasmodium falciparum (3D7) proliferation (AID 743344);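 further: scaled between DMSO vehicle wells and 0.29 µM artemisinin as full inhibition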; conditions: P. falciparum 3D7 in erythrocytes, SYBR Green DNA fluorescence, 72 h; at 28.5 µM (top of the series) unless noted
In short: as §1

[7] = qHTS profiling of the MIPE4 collection as inhibitors of Plasmodium falciparum (DD2) proliferation (AID 743345); conditions: P. falciparum Dd2 in erythrocytes, SYBR Green DNA, 72 h; at 28.5 µM (top of the series) unless noted
In short: as §1

[8] = qHTS profiling of the MIPE4 collection as inhibitors of Plasmodium falciparum (HB3) proliferation (AID 743347);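 further: plate controls were DMSO vehicle wells for no effect and artemisinin wells for full effect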; conditions: P. falciparum HB3 in erythrocytes, SYBR Green DNA, 72 h; at 28.5 µM (top of the series) unless noted
In short: as §1

[9] = Ebola virus entry assay, blue channel fluorescence
[10] = Ebola virus entry assay, green fluorescence channel
[11] = Ebola virus entry assay, blue channel fluorescence; remark: listed apart in the source
[12] = Ebola virus entry assay, green channel fluorescence
[13] = Ebola virus entry assay, blue channel fluorescence; remark: listed apart in the source
[14] = Ebola virus entry assay, reporter ratio channel; AC50: Channel type: primary unless noted; outcome: Channel type: primary unless noted
[15] = Ebola virus entry assay, blue channel (ratio component)
[16] = Ebola virus entry reporter assay, green channel fluorescence
[17] = Ebola virus entry cell assay, ratio channel
[18] = Ebola virus entry assay, ratio channel

O=P1(N(CCCl)CCCl)NCCCO1 (configuration not stated)
108% and 125%: activity, percent of control [5]
65.9%: growth, % of control [8]
54.1%: parasite growth remaining, % of DMSO control (lower = more inhibition) [7]
42.1%: parasite growth, % of DMSO control [6]
inactive: outcome [1] | max response [2] -0.339% and 12.3% | max response [3] -14.2% and 0.164% | outcome [9] | outcome [10] | outcome [11] | outcome [12] | outcome [13] | outcome [14] | outcome [15] | outcome [16] | outcome [17]
108% and 105%: remaining parasite growth % (stronger effect = lower value) [4]

Cc1cc(-n2nc3ccc(Cl)cc3n2)c(O)c(C(C)(C)C)c1
inactive: outcome [11] | outcome [18] | outcome [12] | outcome [14] | outcome [15]

CCOc1cc(OCC)c(C(=O)CCC(=O)O)cc1OCC
inactive: outcome [11] | outcome [18] | outcome [12] | outcome [14] | outcome [15]

CC(C)(C)NCC(O)COc1ccc(NC(=O)NC2CCCCC2)cc1 (configuration not stated)
active: AC50 [11] 39.8 µM | AC50 [14] 39.8 µM
inactive: outcome [18] | outcome [12]

CCC(CC)(CNC(=O)CCCO)c1cccc(OC)c1
inactive: outcome [11] | outcome [18] | outcome [12] | outcome [14] | outcome [15]

O=C1CCCc2c(O)cccc21
inactive: outcome [11] | outcome [18] | outcome [12] | outcome [14] | outcome [15]

N=C(N)N1CCc2ccccc2C1
inactive: outcome [11] | outcome [18] | outcome [12] | outcome [14]

CCCCCCCCCCCCCCCCOP(=O)([O-])OCC[N+](C)(C)C
inactive: outcome [11] | outcome [18] | outcome [12] | outcome [14]

O=C(O)[C@@H]1CSCN1
inactive: outcome [11] | outcome [18] | outcome [12] | outcome [14] | outcome [15]

CCCNC(C)C(=O)Nc1ccccc1C (configuration not stated)
inactive: outcome [11] | outcome [18] | outcome [12] | outcome [14] | outcome [15]

Cc1ccc(-c2ncc(Cl)cc2-c2ccc(S(C)(=O)=O)cc2)cn1
inactive: outcome [11] | outcome [18] | outcome [12] | outcome [14] | outcome [15]

COc1cc(-c2ccc(=O)[nH]n2)ccc1OC(F)F
inactive: outcome [11] | outcome [18] | outcome [12] | outcome [14] | outcome [15]

O=C(O)CCCC[C@@H]1SC[C@@H]2NC(=O)N[C@@H]21
inactive: outcome [11] | outcome [18] | outcome [12] | outcome [14] | outcome [15]

Cc1nnc(NS(=O)(=O)c2ccc(N)cc2)s1
inactive: outcome [11] | outcome [18] | outcome [12] | outcome [14] | outcome [15]

COc1cc(C=C2CCC/C(=C\c3ccc(O)c(OC)c3)C2=O)ccc1O
inactive: outcome [12]
active: AC50 [11] 31.6 µM | AC50 [18] 28.2 µM | AC50 [14] 28.2 µM

CCC[C@@H]1C[C@@H](C(=O)N[C@@H]([C@H]2O[C@H](SC)[C@H](O)[C@@H](O)[C@H]2O)[C@@H](C)O)N(C)C1
inactive: outcome [11] | outcome [18] | outcome [12] | outcome [14] | outcome [15]

O=C(O)c1cccnc1
inactive: outcome [11] | outcome [18] | outcome [12] | outcome [14] | outcome [15]

COC(=O)c1ccccc1C(=O)c1ccc(OCCN2CCCCC2)cc1
active: AC50 [11] 14.1 µM | AC50 [18] 14.1 µM | AC50 [14] 14.1 µM
inactive: outcome [12]

CC(C)C(=O)c1c(C(C)C)nn2ccccc12
inactive: outcome [11] | outcome [18] | outcome [12] | outcome [14] | outcome [15]

CCC(C(=O)OCCN(CC)CC)c1ccccc1 (configuration not stated)
inactive: outcome [11] | outcome [18] | outcome [12] | outcome [14] | outcome [15]

CC(C)(C)NCC(O)COc1ccccc1OCC1CCCO1 (configuration not stated)
inactive: outcome [11] | outcome [18] | outcome [12] | outcome [14] | outcome [15]

Cn1c(=O)c2c(ncn2CC(=O)O)n(C)c1=O
inactive: outcome [11] | outcome [18] | outcome [12] | outcome [14] | outcome [15]

NC(=O)NS(=O)(=O)c1ccc(N)cc1
inactive: outcome [11] | outcome [18] | outcome [12] | outcome [14] | outcome [15]

Cc1ccc(-c2ccccc2C#N)cc1
inactive: outcome [11] | outcome [18] | outcome [12] | outcome [14] | outcome [15]

C[C@H](NC(CCc1ccccc1)C(=O)O)C(=O)N1CCC[C@H]1C(=O)O (some centres not stated)
inactive: outcome [11] | outcome [18] | outcome [12] | outcome [14] | outcome [15]

CN[C@@H]1[C@H](O)[C@H](NC)[C@H]2O[C@@]3(O)C(=O)C[C@@H](C)O[C@H]3O[C@@H]2[C@H]1O
inactive: outcome [11] | outcome [18] | outcome [12] | outcome [14] | outcome [15]

c1ccc(-c2nc[nH]c2-c2ccccc2)cc1
inactive: outcome [18] | outcome [12] | outcome [14] | outcome [15]
active: AC50 [11] 35.5 µM

O=C1CC[C@@H](C(=O)O)N1
inactive: outcome [11] | outcome [18] | outcome [12] | outcome [14] | outcome [15]

CCCCCCCCCCCCCCCCCCN(C)C
inactive: outcome [11] | outcome [18] | outcome [12] | outcome [14] | outcome [15]

CN(C)c1ccc2nc3ccc(=[N+](C)C)cc-3sc2c1
inactive: outcome [11] | outcome [18] | outcome [12] | outcome [14] | outcome [15]

Nc1ncnc2c1ncn2[C@@H]1O[C@H](CO)[C@@H](O)[C@H]1O
inactive: outcome [11] | outcome [18] | outcome [12] | outcome [14] | outcome [15]
